Screening data from PubChem.
nsP2pro primary – Primary qHTS for inhibitors of NSP2Pro chikungunya virus (CHIKV). Polyprotein P1234 (Chikungunya virus (strain S27-African prototype)), Q8JUX6. Potency, µM (titrated, usually from 24.9 µM), actives largely listed as inhibitors. 31,000 compounds, 1.1% hits. FRET peptide cleavage, nsP2pro, fluorescence 1 h; also: nearly all actives have a fitted effect of over 60% in size
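Recombinant nsP2pro (150 nM) was preincubated with compound 15 min at room temperature in 10 mM Tris-HCl pH 8.0, 0.01% Tween 20. Peptide 2 FRET substrate (2.5 uM) was then added and fluorescence read after 1 h. Seven-point series, up to 25 uM.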
CHIKV nsP2 cell – Secondary cell base assay for inhibitors of NSP2Pro Chikungunya virus (CHIKV); shares compounds with nsP2pro primary; cell-based CHIKV nsP2 protease reporter assay; Potency, µM (highest dose often 51.1 µM), actives largely listed as inhibitors; 450 compounds, 10% hits; AID 1964100, 2024; also: nearly all actives have a fitted effect of over 70% in size
NSP2 full ctr – Selectivity profile for inhibitors of NSP2Pro chikungunya virus (CHIKV): Full length NSP2 enzyme counterscreen (CHIKV-NSP2); shares compounds with nsP2pro primary; Full-length CHIKV NSP2 protease enzymatic counterscreen; Potency, µM (series often up to 50.7 µM), usual class: inhibitors; 410 compounds, 39% hits; AID 1964101, 2024; also: nearly all actives have a fitted effect of over 65% in size
Furin counter – Selectivity profile for inhibitors of NSP2Pro chikungunya virus (CHIKV): Human furin counterscreen. shares compounds with nsP2pro primary. Recombinant human furin enzymatic counterscreen, fluorogenic substrate. Potency, µM (highest dose often 50.6 µM), most hits filed as inhibitors. 410 compounds, 6% hits. AID 1964102, 2024
nsP2 NS23 pep – Selectivity profile for inhibitors of NSP2Pro chikungunya virus (CHIKV): Endogenous NS2/3 peptide Counterscreen. shares compounds with nsP2pro primary. Potency, µM (highest dose often 51 µM), usual class: inhibitors. 410 compounds, 34% hits. Purified CHIKV nsP2 protease, endogenous NS2/3 peptide cleavage. AID 1964103, 2024; also: nearly all actives have a fitted effect of over 55% in size
Papain cs – Selectivity profile for inhibitors of NSP2Pro chikungunya virus (CHIKV): Papain Counterscreen; shares compounds with nsP2pro primary; purified papain protease activity, enzymatic inhibition; Potency, µM (titrated, usually from 51 µM), hits mostly inhibitors; 410 compounds, 5% hits
Target sequence (P00784 whole entry, looked up): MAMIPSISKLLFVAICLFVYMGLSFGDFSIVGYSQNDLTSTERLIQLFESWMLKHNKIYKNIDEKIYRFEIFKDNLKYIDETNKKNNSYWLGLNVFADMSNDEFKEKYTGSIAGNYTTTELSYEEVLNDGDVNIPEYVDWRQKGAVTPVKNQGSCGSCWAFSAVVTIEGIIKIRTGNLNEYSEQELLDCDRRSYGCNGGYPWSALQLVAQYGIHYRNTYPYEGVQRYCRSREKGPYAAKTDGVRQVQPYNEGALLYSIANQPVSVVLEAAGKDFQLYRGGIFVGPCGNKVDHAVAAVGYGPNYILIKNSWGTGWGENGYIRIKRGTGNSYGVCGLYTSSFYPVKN
nsP2pro conf qHTS – Confirmatory qHTS for inhibitors of NSP2Pro chikungunya virus (CHIKV). CHIKV nsP2 protease enzymatic activity, qHTS. 410 compounds, 43% hits. shares compounds with nsP2pro primary. Potency, µM (series often up to 25.5 µM), usual class: inhibitors; also: nearly all actives have a fitted effect of over 75% in size
HCV NS3 4A cs – Selectivity profile for inhibitors of NSP2Pro chikungunya virus (CHIKV): NS34A-HCV Counterscreen. shares compounds with nsP2pro primary. HCV NS3/4A protease biochemical counterscreen. Potency, µM (titrated, usually from 50.9 µM), most hits filed as inhibitors. 410 compounds, 20% hits. AID 1964106, 2024; also: nearly all actives have a fitted effect of over 55% in size
A number is an active result; . = inactive; ? = inconclusive. Many of the other results were omitted from the sample, so hits are more common in it than they were. Calls follow the shape of the full dose curve.

SMILES	nsP2pro primary	others
Cc1cccc(S(=O)(=O)Nc2cccn3nc(C4CCC4)nc23)c1	.
Cc1oc(-c2cccc(Br)c2)nc1Cn1c(=O)cc(-c2ccccc2)c2c(C)nn(C)c21	.
Brc1ccc(CN2CCc3nc(Nc4ccccc4)ncc3C2)s1	?	CHIKV nsP2 cell=.;NSP2 full ctr=.;Furin counter=.;nsP2 NS23 pep=.;Papain cs=.;nsP2pro conf qHTS=.;HCV NS3 4A cs=.
Cc1oc2c(cc(NS(=O)(=O)c3ccc(C(C)C)cc3)c3ccccc32)c1C(=O)OCc1ccccc1	.
COC(=O)C#Cc1ccc([N+](=O)[O-])cc1	0.988µM	CHIKV nsP2 cell=?;NSP2 full ctr=1.16µM;Furin counter=.;nsP2 NS23 pep=2.91µM;Papain cs=.;nsP2pro conf qHTS=0.565µM;HCV NS3 4A cs=.
O=C(c1cccc(C(F)(F)F)c1)N1CC(CO)C2(CCNCC2)C1 (stereo not drawn)	.
COc1cccc(CN2CC3(C2)NC(=O)c2ccccc2O3)c1	.
O=C(/C=C/c1cccnc1)NCCCCC1CCN(C(=O)c2ccccc2)CC1	?	CHIKV nsP2 cell=.;NSP2 full ctr=.;Furin counter=.;nsP2 NS23 pep=.;Papain cs=.;nsP2pro conf qHTS=.;HCV NS3 4A cs=.
COc1ccccc1CNc1nc2c(S(=O)(=O)c3ccc(C)c(C)c3)nnn2c2ccc(Cl)cc12	.
CCCCN1C[C@H](O)[C@@H](O)[C@H](O)[C@H]1CO	.
CC(Nc1oc(-c2ccc(COc3ccc(Cl)cc3)o2)nc1C#N)c1ccccc1 (stereo not drawn)	.
CN(CCc1cn[nH]c1)C(=O)C1CCN(C(=O)C2CCC2)CC1	.
Cc1ccc(NC(=O)c2cnn3c(C(F)F)cc(-c4ccccc4)nc23)c(C)c1	.
CCOc1ccc(S(=O)(=O)N2CCN(c3ccc(Cl)c(Cl)c3)CC2)c2ccccc12	.
CCCCNC(=O)CN1CCN(c2ncc(NC(=O)c3ccc(Cl)cc3)cc2C(=O)O)CC1	?	CHIKV nsP2 cell=.;NSP2 full ctr=14.6µM;Furin counter=.;nsP2 NS23 pep=.;Papain cs=.;nsP2pro conf qHTS=.;HCV NS3 4A cs=.
Cc1nc(C(C)C)ncc1C(=O)N1CCC2(CCCN(C)C2=O)C1 (stereo not drawn)	.
CCOC(=O)C1CCN(c2ccc(NCc3ccc(-c4ccc(C#N)cc4)o3)cc2)CC1	4.5µM	CHIKV nsP2 cell=21µM;NSP2 full ctr=?;Furin counter=.;nsP2 NS23 pep=?;Papain cs=.;nsP2pro conf qHTS=.;HCV NS3 4A cs=3.7µM
COc1ccc(-c2nc3ccccc3s2)cc1	.
Oc1ccc(CNc2ccccc2Cl)c2cccnc12	.
Nc1c(-c2ccccc2)nc(Cl)c2c(O)n[nH]c(=O)c12	9.9µM	CHIKV nsP2 cell=.;NSP2 full ctr=.;Furin counter=.;nsP2 NS23 pep=.;Papain cs=.;nsP2pro conf qHTS=.;HCV NS3 4A cs=.
O=C(O)C1(Cc2cccc(Nc3nccs3)n2)CCC(Oc2cccc(Cl)c2F)CC1 (stereo not drawn)	.
C[C@@H]1O[C@@H](O[C@H]2[C@@H]3C=CO[C@@H](O[C@@H]4O[C@H](CO)[C@@H](O)[C@H](O)[C@H]4O)[C@@H]3[C@@]3(CO)O[C@@H]23)[C@H](OC(=O)/C=C/c2ccc(O)c(O)c2)[C@H](O)[C@H]1O	?	CHIKV nsP2 cell=.;NSP2 full ctr=.;Furin counter=.;nsP2 NS23 pep=.;Papain cs=.;nsP2pro conf qHTS=.;HCV NS3 4A cs=.
CCCCCCCCCCCCCCCCCC(=O)O	?	CHIKV nsP2 cell=.;NSP2 full ctr=3.7µM;Furin counter=.;nsP2 NS23 pep=.;Papain cs=21µM;nsP2pro conf qHTS=4µM;HCV NS3 4A cs=.
COc1cccc(-c2nc(-c3ccc(C(=O)O)cc3)no2)c1	.
CCNc1cccc(S(=O)(=O)N2CCCN(S(=O)(=O)c3ccc4c(c3)OCCO4)CC2)c1	.
SMILES	nsP2pro primary	others
Oc1c(C(Nc2ccccn2)c2ccccc2)cc(Cl)c2cccnc12 (stereo not drawn)	.
COc1ccc(Br)cc1CNC(=O)c1cc2c(=O)n(C)c3ccccc3c2s1	.
CC(=O)OC1(C)CC(O)C2(O)C=COC(OC3OC(CO)C(O)C(O)C3O)C12 (stereo not drawn)	.
O=C(Nc1cncc(O)c1)c1cccs1	.
Cc1cnc(-c2ccccc2C(C)C)nc1NCc1cccs1	.
COc1cc(O)c2c(c1)C1(OC2=O)C(C)=CC(=O)C1O (stereo not drawn)	.
C=C1C(=O)OC2CC3(C)C(CC12)C(C)=CC(O)C3OC(C)=O (stereo not drawn)	.
Cc1cc2c(s1)c(C=O)c(C(=O)NCc1ccccc1F)n2C	.
NNC(=O)C(C(=O)OCc1ccccc1)c1ccccc1 (stereo not drawn)	.
O=C(c1ccccc1)N(Cc1ccco1)Cc1cccs1	.
Cc1cccc(N2CCN(S(=O)(=O)c3ccc4c(c3)CCCN4C(=O)C3CCC3)CC2)c1C	.
C=C1C(=O)O[C@@H]2[C@H]1[C@H](O)C[C@]1(C)[C@@H](O)CC=C(C)[C@@H]21	?	CHIKV nsP2 cell=?;NSP2 full ctr=.;Furin counter=.;nsP2 NS23 pep=.;Papain cs=.;nsP2pro conf qHTS=.;HCV NS3 4A cs=.
O=C(NC1CN(c2ccnc3ccnn23)C1)c1ccc(Cl)nc1	.
Cc1ccc(OCCn2c(CCNC(=O)/C=C/c3ccccc3Cl)nc3ccccc32)cc1	.
